Screening results: PubChem, National Center for Advancing Translational Sciences (NCATS)
PNC inhibitor = perinucleolar compartment assembly inhibition. PC3M PTB-GFP, PNC prevalence imaging, 16 h; active compounds read low. activity change (PNC), negative = inhibition, % at 10 µM. 140,000 tested, 3.1% active;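 active = readout at or below -70, meaning at least 70% loss of cells showing the perinucleolar compartment, a nuclear body marking cancer cells; inconclusive = readout between -30 and a set limit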
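PC3M cells stably expressing PTB-GFP, 750–1000 cells/well, treated 16 h at 37 °C with compound (23 nl of library stock), in duplicate. After paraformaldehyde fixation and Hoechst stain, imaged at 20x; PNC prevalence scored by image analysis.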
CBFb-RUNX1 inh = blocks binding between human CBF-beta and RUNX1. AlphaScreen CBFb-His/RUNX1-biotin binding, biochemical. Q01196+Q13951. Potency, µM (doses to about 59.8 µM), most hits filed as inhibitors. AID 1477. 230,000 tested, under 10 active
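Room-temperature protein-protein interaction test with 30 nM each of His-tagged CBF-beta and biotinylated RUNX1, 15 min with compound, then 90 min with nickel plus streptavidin beads. Signal read in AlphaScreen mode.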
ALDH1A1 block = blocks purified human ALDH1A1 activity | P00352 | Purified ALDH1A1, NADH fluorescence, propionaldehyde substrate | Potency, µM (top dose mostly 75.3 µM), most hits filed as inhibitors | 220,000 tested, 7.3% active; active = well fitted inhibition curve with a large enough effect, not every such curve was filed as active; inconclusive = small, poorly fitted or top-dose-only effect, or another doubt; inactive = no such curve, though single readings can be large or run the other way
HPGD block = blocks human HPGD enzyme activity; P15428; purified HPGD, NADH fluorescence kinetic, PGE2 substrate; Potency, µM, most hits filed as inhibitors; 150,000 tested, 4.3% active; AID 894; active = well fitted inhibition curve with a large enough effect, not every such curve was filed as active; inconclusive = small, poorly fitted or top-dose-only effect, or another doubt; inactive = no such curve, though single readings can be large or run the other way
Target sequence (P15428 whole entry, looked up): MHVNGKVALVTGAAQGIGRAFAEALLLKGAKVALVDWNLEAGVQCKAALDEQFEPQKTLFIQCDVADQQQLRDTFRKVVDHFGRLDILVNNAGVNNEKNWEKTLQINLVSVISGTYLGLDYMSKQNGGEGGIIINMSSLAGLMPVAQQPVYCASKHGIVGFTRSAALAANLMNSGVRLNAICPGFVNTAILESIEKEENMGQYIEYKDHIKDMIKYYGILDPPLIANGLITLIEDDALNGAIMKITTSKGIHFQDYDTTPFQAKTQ
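20 nM HPGD preincubated 15 min at room temperature with compound in 50 mM Tris-HCl pH 8, 0.01% Tween 20. Started with 1 mM NAD+ and 30 uM prostaglandin E2; NADH fluorescence (360/450 nm) read 5 times over 30-s intervals, last minus first.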
HTT aggregate = mutant huntingtin aggregation inhibition | Potency, µM (series often up to 46.1 µM), hits mostly inhibitors | 220,000 tested, 1.1% active | PC12 HttQ103-GFP aggregates, Acumen cytometry, 40 h; note: nearly all actives have a fitted effect of over 60% in size
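PC12 cells stably carrying ecdysone-inducible HTT exon 1 Q103–GFP were induced with tebufenozide (100 nM final) and treated with library compounds in titration. GFP aggregates in lysates were counted by laser scanning cytometry.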
HTT ATP protect = cytoprotection in Huntington HTT-Q103 PC12 cell model. Potency, µM (titrated, usually from 56.4 µM), actives largely listed as activators. 230,000 tested, 0.14% active. PC12 HTT-Q103 induced, cytoprotection, ATP luminescence, 40 h. AID 1471; note: nearly all actives have a fitted effect of over 45% in size
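PC12 cells stably carrying ecdysone-inducible Htt exon 1 (Q103)–GFP were induced with 100 nM tebufenozide (final) alongside library compounds in a dose series. Cytoprotection was scored as retained ATP by ATPlite luminescence.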
Of the large screens only hits and unclear results are named; the others gave an inactive call. Shown are actives, neighbours in structure and some others; about 11% of the full set was active somewhere. Unless noted, calls come from the whole dose curve; as a rule, active = well fitted curve in the direction sought with a large enough effect; inconclusive = small, poorly fitted or top-dose-only effect, or another doubt; inactive = no such curve, though single readings can be large; an effect the other way counts as inactive or inconclusive.

[O-]/C(=C(\C(=S)Nc1ccccc1F)[n+]1ccccc1)c1ccc(-c2ccccc2)cc1	ALDH1A1 block 17.8µM (no result: PNC inhibitor, HPGD block)
CC(C)c1c(O)ccc2c1CCC1[C@@](C)(C=O)CCC[C@@]21C (some centres undefined)	none (no result: PNC inhibitor, HTT aggregate)
O=C1CC(Sc2nnnn2C2CCCCC2)C(=O)N1c1ccccc1 (centres undefined)	PNC inhibitor -100.0, ALDH1A1 block 3.55µM, HPGD block inconclusive, HTT aggregate inconclusive
CCNc1c([N+](=O)[O-])ncn1C	PNC inhibitor inconclusive
CC/C(C)=N/Nc1cccc([N+](=O)[O-])c1	none
N#Cc1c(NCc2ccccc2)ccnc1NCc1cccnc1	PNC inhibitor -106, HPGD block 13µM, HTT aggregate 22µM
Cc1oc(=O)oc1CN1CCN(c2cc3c(cc2F)c(=O)c(C(=O)O)c2n3C(C)S2)CC1 (centres undefined)	HTT ATP protect inconclusive (no result: PNC inhibitor, CBFb-RUNX1 inh, ALDH1A1 block, HPGD block)
C=C(C(=O)c1ccccc1)C(CC(=O)c1ccccc1)c1ccccc1 (centres undefined)	ALDH1A1 block inconclusive
CCOC(=O)N1CCC(N2C(=O)c3ccccc3C2Nc2ccc(S(=O)(=O)N(CC)CC)cc2)CC1 (centres undefined)	ALDH1A1 block 0.2µM (no result: PNC inhibitor, HPGD block)
Cc1ccc(S(=O)(=O)/N=C(\Nc2cccc(C)c2)Nc2nc(C)cc(C)n2)cc1	ALDH1A1 block 0.398µM
COc1cccc(C(=O)Nc2ccc3c(c2)C(=O)N(CCC(=O)O)C3=O)c1	PNC inhibitor inconclusive
CCCC(=O)N1CCN(c2ccc(NC(=O)c3ccc([N+](=O)[O-])o3)cc2)CC1	HTT aggregate 22.4µM (no result: PNC inhibitor, HPGD block)
O=C(N/N=C1\CCCc2ccccc21)C(O)c1ccccc1 (centres undefined)	none
COc1ccc(/C=C(\C#N)C(=O)NCC2CCCO2)cc1OC (centres undefined)	PNC inhibitor inconclusive, ALDH1A1 block inconclusive, HPGD block 22µM
S=c1[nH]nc(C2CCCCC2)n1/N=C/C(Cl)=C\c1ccccc1	none
O=C(CSc1cccc2cccc(Cl)c12)OCC(=O)N1CCN(C(=O)c2ccco2)CC1	ALDH1A1 block 11µM, HPGD block inconclusive
O=C(CSc1ncn[nH]1)c1ccccc1	ALDH1A1 block inconclusive, HPGD block 22µM
CCc1c(O)nc(SCC(=O)Nc2ccc(C)cc2)n(C2CCCCC2)c1=O	ALDH1A1 block 20µM, HTT aggregate 11µM
O=C(NNC(=O)c1sc2cccc(Cl)c2c1Cl)Nc1ccccc1	PNC inhibitor inconclusive, ALDH1A1 block inconclusive
O=C1N/C(=C/c2ccc(N3CCOCC3)cc2)C(=O)N1Cc1ccc(F)cc1	none
Cc1ccc(SCC(=O)NCCN2C(=O)CSC2=O)c(C)c1	PNC inhibitor -100.0
COc1cccc(-c2nccc(NCCc3c[nH]c4ccc(OC)cc34)n2)c1	none (no result: PNC inhibitor, CBFb-RUNX1 inh, HPGD block, HTT aggregate)
CCCCNC(=O)Cn1cnc2sc(C)c(S(=O)(=O)N3CCN(c4ncccn4)CC3)c2c1=O	none (no result: PNC inhibitor, HPGD block)
COc1ccc(COC(=O)N/N=C2/C[C@@H](O)[C@@H](O)[C@@H]3[C@@H]4C(=O)N(C(C)(C)C)C(=O)[C@H]4CC[C@@H]23)cc1	none (no result: PNC inhibitor, HPGD block, HTT aggregate)
COC(CNC(=O)c1ccc2c(c1)ncn2-c1ccc(F)c(F)c1)OC	none (no result: PNC inhibitor, HPGD block)
CCOC(=O)c1ccccc1NS(=O)(=O)c1ccc(S(=O)(=O)N2CCCC2)cc1	PNC inhibitor inconclusive, ALDH1A1 block 22.4µM
O=C(c1cc(C2CC2)on1)N1CCN(c2ccccc2)CC1	ALDH1A1 block 28.2µM
Cc1ccc(NCCC(=O)c2ccc(Cl)cc2)cc1	ALDH1A1 block 1.4µM
Oc1ccc(N2CCN(C(c3cccs3)c3nnnn3CCc3ccccc3)CC2)cc1 (centres undefined)	ALDH1A1 block 25.1µM
